Only some compounds are listed: those with a hit (about 22% of all), similar ones and a draw of the others.
Cycloheximide cs = Cycloheximide Counterscreen for Small Molecule Inhibitors of Shiga Toxin; cell reporter, cycloheximide protein synthesis inhibition counterscreen; max response, %; hit rate 12% among 300,000; AID 2314, 2010; in the data active = max response mostly above about 13%, no sharp cut-off; inactive = mostly below about 14%; note: read at 38.3 µM for the half of the compounds with a filed dose; 0% is about no effect
LmPK inhibitor = qHTS Assay for Inhibitors of Leishmania Mexicana Pyruvate Kinase (LmPK). Potency, µM (doses to about 57.5 µM), inactives show at the highest dose activity change, negative = inhibition, most hits filed as inhibitors. purified LmPK, Kinase-Glo ATP luminescence, 1 h. hit rate 0.37% among 290,000. AID 1721, 2009; note: potency is the fitted concentration of half-maximal effect; % is set by controls: 0 for no effect and ±100 for the full control effect
Target sequence (Q27686 whole entry, looked up): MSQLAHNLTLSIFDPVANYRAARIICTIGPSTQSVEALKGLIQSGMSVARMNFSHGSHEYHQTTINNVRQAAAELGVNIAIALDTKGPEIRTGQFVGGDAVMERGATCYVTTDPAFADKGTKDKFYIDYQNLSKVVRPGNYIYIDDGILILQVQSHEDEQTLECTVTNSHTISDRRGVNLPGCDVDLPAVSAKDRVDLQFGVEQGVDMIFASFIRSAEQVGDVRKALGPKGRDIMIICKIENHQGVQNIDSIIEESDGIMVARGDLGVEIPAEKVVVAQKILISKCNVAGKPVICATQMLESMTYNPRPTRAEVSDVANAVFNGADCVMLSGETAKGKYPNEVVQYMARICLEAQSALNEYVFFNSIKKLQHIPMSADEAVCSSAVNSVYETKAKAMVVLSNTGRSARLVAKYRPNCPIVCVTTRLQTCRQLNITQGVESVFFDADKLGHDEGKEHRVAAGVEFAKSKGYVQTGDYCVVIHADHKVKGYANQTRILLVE
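Purified LmPK (0.1 nM) with 0.5 mM PEP and 0.1 mM ADP in imidazole buffer pH 7.2 with MgCl2/KCl, 1 h at room temperature. ATP formed was read by luciferase luminescence and normalized to no-enzyme and uninhibited controls.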
Pf growth 96h = Primary qHTS for delayed death inhibitors of the malarial parasite plastid, 96 hour incubation | Potency, µM (highest dose often 28.7 µM), for inactives: at the highest dose activity change, negative = inhibition, most hits filed as inhibitors | P. falciparum luciferase reporter growth, 96 h | hit rate 6.9% among 320,000 | AID 504834, 2011; note: potency is the fitted concentration of half-maximal effect; % is set by controls: 0 for no effect and ±100 for the full control effect
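Erythrocytes infected with luciferase-expressing P. falciparum were dispensed at 2% hematocrit and 0.05% parasitemia (final), then incubated with compounds 96 hours at 37 C in 5% CO2. Luminescence after detection reagent addition reported growth.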
Pf growth 48h = Primary qHTS for delayed death inhibitors of the malarial parasite plastid, 48 hour incubation. hit rate 5.9% among 310,000. P. falciparum luciferase growth in erythrocytes, 48 h. Potency, µM (doses to about 28.7 µM), for the others: top-dose activity change, negative = inhibition, usual class: inhibitors; note: potency is the fitted concentration of half-maximal effect; % is set by controls: 0 for no effect and ±100 for the full control effect
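Luciferase-expressing parasites in RBCs, 2% Hct / 0.1% parasitemia final; RPMI 1640 + 0.5% Albumax; 37 C, 5% CO2, one generation; luminescence read-out, lower signal = inhibition.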
Shiga toxin inh = A qHTS for Small Molecule Inhibitors of Shiga Toxin | Vero cells, Shiga toxin protein synthesis inhibition reporter | inhibition, % at 38.7 µM | hit rate 9.2% among 290,000; in the data active = inhibition mostly above about 28%, no sharp cut-off; inactive = mostly below about 43%; note: 0% is about no effect
* marks the source's active call; other numbers are inactive results; i = inactive; ? = inconclusive; . = no result given; [ ] = remark or other dose. Unless noted, calls come from the whole dose curve; as a rule, active = well fitted inhibition curve with a large enough effect; inconclusive = small, poorly fitted or top-dose-only effect, or another doubt; inactive = no such curve, though single readings can be large or run the other way.

SMILES | Cycloheximide cs | LmPK inhibitor | Pf growth 96h | Pf growth 48h | Shiga toxin inh
CN(C)c1ccc(/C=C(\Cl)c2nc3ccccc3s2)cc1 | 65.8* | -8.2% | 62.5% | 90.7% | 79.3*
CC1Cc2nc(SCC(=O)NCC3CCCO3)n(-c3ccc(F)cc3)c(=O)c2S1 (configuration not stated) | -3.4 | -1.7% | 3.7µM* | 8.28µM* | -2.5
CN1C(=O)/C(=C/c2ccccc2OCc2cccc(F)c2)NC1=S | 3.7 | -1.7% | 1.4% | ? | 15.1
CCN(C(=O)COC(=O)c1cc(-c2ccc3cc(OC)ccc3c2)nc2ccccc12)C1CCS(=O)(=O)C1 (configuration not stated) | 29.9* | -7.0% | -11.9% | 7.4% | 43.2*
CNC(=O)NC(=O)CSc1nc2sccc2c(=O)n1-c1ccccc1 | -1.8 | 8.2% | ? | ? | -10.9
Cc1ccc[n+](CC(=O)c2ccc(Cl)cc2)c1 | 6.2 | 1.6% | 0.828µM* | 4.0% | 34.9
CCc1nc(N2CCN(C(=O)c3ccco3)CC2)c(C#N)c2c1COC(C)(C)C2 | 3.0 | 7.8% | ? | 10.4µM* | -2.5
CC(C)CNC(=S)N(CCO)Cc1cc2cc3c(cc2[nH]c1=O)OCO3 | -0.9 | 0.7% | ? | -20.6% | -12.8
COc1ccc(N)cc1-n1c(C)ccc1C | 25.1* | -8.5% | 34.8% | ? | 36.6*
CCCC(=O)Nc1nc(-c2ccc(Cl)s2)cs1 | 38.2* | -2.2% | 114.9% | 50.1% | 28.0
C#CCOCCOCCOCCNc1nc(N2CCN(C(=O)[C@H](CCCCN)n3cc(CCCC)nn3)CC2)nc(N2CCN(C(=O)[C@H](Cc3ccc(O)cc3)n3cc(CCO)nn3)CC2)n1 | -6.3 | -0.3% | -25.3% | -3.1% | -10.6
O=C(CCCCCNC(=O)N1CCn2c1nc1ccccc12)NCc1ccc(F)cc1 | 8.4 | 5.3% | ? | ? | 9.1
COCCN(C(=O)CSc1nnc(-c2cccc(F)c2)n1N)c1c(N)n(Cc2ccccc2)c(=O)[nH]c1=O | . | . | -21.5% | -17.4% | .
O=C(NNC(=O)c1ccccc1OCc1ccccc1)c1ccccc1F | 68.9* | 0.4% | 67.7% | 40.8% | 73.3*
CC(CCC(=O)O)C1CCC2C3C(O)CC4CC(O)CCC4(C)C3CC(O)C12C (configuration not stated) | 1.0 | -7.4% | 48.1% | 2.3% | -5.5
COc1ccc(CN2CC(C(=O)NCCCN3CCCC(C)C3)CC2=O)cc1 (configuration not stated) | -1.4 | -0.2% | 72.6% | -7.0% | -10.8
CCN(CC)CCCN(C(=O)c1ccc(Br)cc1)c1nc(-c2ccc(OC)cc2)cs1 | -8.2 | -6.5% | -28.4% | ? | -2.0
O=C(O)CC(NNC(=O)c1ccccc1)C(=O)Nc1cccc([N+](=O)[O-])c1 (configuration not stated) | 23.4* | 6.0% | 13.0% | 14.6% | 72.1*
COC(=O)C1(Cc2ccccc2)NC(c2ccc(F)cc2)C2C(=O)N(C)C(=O)C21 (configuration not stated) | -1.3 | 5.1% | 34.4% | -37.3% | -1.2
O=C(CSc1nc2ccccc2c(=O)n1CC1CCCO1)Nc1ccc(F)cc1 (configuration not stated) | -5.8 | -1.7% | -16.0% | ? | -4.5
Fc1ccc(CN2CCN(c3ncccn3)CC2)c(F)c1 | -3.0 | -4.8% | ? | 29.6% | -6.6
C=CCNc1nc(Cl)nc(NC2CCCCC2)n1 | 12.3 | -5.2% | -2.9% | 12.0% | 14.2
CCC(=O)Nc1cccc(Br)c1 | 0.9 | -2.4% | ? | 13.4% | 1.4
Cc1ccc(C)c(NC(=S)c2ccccn2)c1 | 49.5* | -6.4% | 1.04µM* | 11.7µM* | 95.0*
O=C(CNCc1cccc2ccccc12)Nc1ccccc1[N+](=O)[O-] | 16.5 | -0.2% | 0.0% | ? | 4.2
SMILES | Cycloheximide cs | LmPK inhibitor | Pf growth 96h | Pf growth 48h | Shiga toxin inh
O=C1NC(c2ccccc2)=C(c2nc3ccccc3s2)C(c2ccc(O)cc2)N1 (configuration not stated) | 7.2 | 3.7% | 7.38µM* | 2.08µM* | -9.3
Cc1ccc2cc(C)c3nnc(SCC(=O)N4CCN(C(=O)c5ccco5)CC4)n3c2c1 | 10.0 | 8.4% | . | 13.1µM* | -10.5
CCN1c2ccccc2-c2nc3ccccc3n2C1c1ccco1 (configuration not stated) | -4.1 | -2.0% | 4.65µM* | 11.7µM* | -3.5
Cc1ccccc1NC(=O)NC(N)=O | 5.4 | 1.1% | -3.7% | 14.5% | 13.7
COc1ccccc1Nc1nc(-c2sc(NC(=O)CC(C)C)nc2C)cs1 | 4.3 | -2.4% | 1.85µM* | ? | 16.1
COC(=O)c1sccc1NC(=O)Nc1cc(C)cc(C)c1 | 47.5* | -14.4% | 4.65µM* | 55.1% | 80.0*
COc1ccc(NC(=O)CC(C)c2ccccc2)c([N+](=O)[O-])c1 (configuration not stated) | 19.0* | 0.4% | 38.9% | -3.8% | 24.1
Cc1c(C(=O)N(C)C)sc2c1c(=O)n(-c1ccc(Cl)c(Cl)c1)c(=O)n2CC(=O)Nc1ccc(Br)cc1F | 1.8 | . | . | . | -8.7
S=c1[nH]ncn2c1cc1oc3ccccc3c12 | 10.6 | 1.2% | 0.0% | 33.9% | 39.9
CN(CCCS(=O)(=O)[O-])c1ccc(/C=C/c2ccc3ccccc3[n+]2C)cc1 | 7.6 | -5.4% | ? | 23.6% | 18.8
CSc1cc(-c2ccccc2)n(Cc2ccccc2Cl)c(=O)c1C#N | -1.2 | 5.7% | 45.0% | . | -11.3
O=C(COc1ccc(F)cc1Cl)Nc1cc(S(=O)(=O)N2CCOCC2)ccc1N1CCCCC1 | -2.1 | -10.1% | 2.08µM* | 4.15µM* | -5.7
O=C(NCc1nc2ccccc2[nH]1)c1ccc(Cl)c(S(=O)(=O)N2CCCC2)c1 | 13.9* | 2.3% | 23.6% | 10.4µM* | 31.6
CCOC(=O)C1CCN(C(=O)/C=C/c2ccccc2)CC1 | 33.0 | 7.1% | 11.9% | i | 72.6*
CCc1nccn1S(=O)(=O)c1ccc(Br)cc1Br | 8.6 | -1.5% | 0.928µM* | 24.0% | 12.0
O=C(COc1ccc(Br)cc1)Nc1ccc(CN2CCOCC2)cc1 | 3.3 | 2.5% | ? | -25.2% | -4.9
CN(C(=O)c1ccccc1OC1CCN(S(C)(=O)=O)CC1)C1CCOC1 (configuration not stated) | 8.1 | -3.7% | -6.8% | 24.9% | -9.0
CCn1c(SCc2nc(-c3ccccc3)no2)nnc1-c1cccs1 | 5.6 | -3.6% | -26.6% | . | -6.0
COc1ccc(-c2nc3c(c4c2C[C@H](c2ccccc2)OC4)CN(C(=O)Cc2cccs2)CC3)c(C)c1 | . | -9.4%[11.5 µM] | . | . | .
COc1ccc(/C=N/N2C(=O)CSC2=S)cc1 | 9.2 | 2.3% | ? | 20.1% | 17.3
CC(C)n1c2ccccc2c2cc([N+](=O)[O-])ccc21 | -2.9 | -0.2% | 4.65µM* | ? | -8.9
CCCCNC(=O)CCn1ccc2cc(S(=O)(=O)N3CCCC3)ccc21 | -4.4 | 0.0% | -17.0% | -5.3% | -3.7
Cc1ccc2c(c1)c1ncnc(N3CCN(c4ccccc4)CC3)c1n2C | -5.0 | 1.2% | 4.0% | -9.3% | -6.3
CC[C@@]12C(=O)N(c3ccccc3)C(=O)N1[C@H](c1ccc(OC)cc1)[C@@H]1C(=O)N(C(C)(C)C)C(=O)[C@@H]12 | . | . | 46.5% | -3.8% | .
Cc1nn(C)c(C(=O)NCc2ccc(Cl)cc2)c1Cl | -2.7 | 1.9% | 39.6% | 21.2% | 5.0
CCC(C)c1ccccc1NC(=O)COc1ccc(-c2nnco2)cc1 (configuration not stated) | . | . | -0.6% | ? | .

Bioassay records as filed in PubChem.
